tim23-1 inh – inhibits growth of tim23-1 mutant yeast | S. cerevisiae tim23-1 growth, BacTiter-Glo luminescence, 24 h | inhibition, % at 20 µM | 330,000 compounds, 1.3% hits | AID 463212;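 active means growth inhibition of the mutant yeast at or above 50%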;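 further: temperature-sensitive mutant grown at 25 °C; plate controls were DMSO-treated mutant yeast for no effect and medium wells lacking yeast for full effect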
tim10-1 inh – growth inhibitors of tim10-1 mutant yeast; S. cerevisiae tim10-1 ts strain growth, BacTiter-Glo, 24 h; inhibition, % at 20 µM; 330,000 compounds, 2.2% hits; AID 463190;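 active means inhibition of at least 40%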;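 further: mutant grown at 25 °C; 0% = DMSO wells with yeast and 100% = wells holding no yeast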
TIM10 inh – growth inhibitors of TIM10 yeast strain; S. cerevisiae TIM10 strain growth, BacTiter-Glo luminescence, 24 h; inhibition, % at 10 µM; 330,000 compounds, 1.4% hits;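 active means inhibition of 40% or more at the single tested concentration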;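 further: wild-type TIM10 isogenic control strain grown at permissive 25 °C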
NALP3 yeast inh – NALP3 inhibition in yeast; Yeast reconstituted NLRP3/ASC/caspase-1, beta-gal luminescence, 24 h; 330,000 compounds, 0.39% hits; inhibition, % at 10 µM;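 active means inhibition of 50% or more; inactive means inhibition below 50%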;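 further: plate controls were induced DMSO wells for no effect and uninduced yeast grown without galactose for full effect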
NALP1 yeast inh – inhibitors of NALP1 inflammasome in yeast; AID 2071; 280,000 compounds, 0.61% hits; S. cerevisiae NALP1/ASC/caspase-1 growth, X-gal OD620, 72 h; inhibition, % at 10 µM; in the data active means inhibition mostly above about 24%, no sharp cut-off; inactive means mostly below about 32%
SKKanGAS inh – SKKanGAS growth inhibition | S. pyogenes SKKanGAS, kanamycin growth, BacTiter-Glo, 6 h | 300,000 compounds, 1.3% hits | inhibition, % at 7.5 µM | AID 1662;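 active means mean replicate score, as percent of positive control median, at least 50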;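 further: strain carries kanamycin resistance gene driven by streptokinase promoter and grows in 40 µg/ml kanamycin; loss of luminescence reflects streptokinase promoter inhibition or plain growth inhibition; 0% = median of DMSO wells and 100% = positive control at its reference dose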
tim23-1 confirm – tim23-1 yeast growth inhibition, confirmed; AID 463218; inhibition, % at 20 µM; shares compounds with tim23-1 inh; 4,400 compounds, 83% hits; S. cerevisiae tim23-1 growth, BacTiter-Glo luminescence, 24 h;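 active means inhibition above about 39% in either of two replicate wells at 20 µM, limit read from the data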;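 further: temperature-sensitive tim23-1 mutant grown at 25 °C; 0% = DMSO wells with yeast and 100% = medium wells without yeast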
* = called active by the depositor; ? = inconclusive; / = not tested or not shown. The list is not random: actives were taken first. Their share in the collection is about 4.9%.

SMILES	tim23-1 inh	tim10-1 inh	TIM10 inh	NALP3 yeast inh	NALP1 yeast inh	SKKanGAS inh	tim23-1 confirm
Cc1ccccc1-c1nc2ccccc2[nH]1	37	-32	5	29	6	0	/
Cc1c(C(=S)Nc2ccccc2)cnn1-c1ccccc1	23	33	21	37	18	-9	/
COCCn1c(=NC(=O)CCS(=O)(=O)c2ccccc2)sc2cc(F)ccc21	35	23	20	15	11	27	/
O=C(c1ccccc1Br)N1CCc2c([nH]c3ccccc23)C1	61*	14	17	14	16	5	36
O=C1SC(c2ccccc2)=C/C1=C\N1CCCCC1	63*	36	3	32	29	-3	39*
COc1cc(C[C@@H]2C(=O)OC[C@H]2Cc2ccc(OC)c(OC)c2)ccc1O	13	8	6	3	/	/	/
O=C(COC(=O)c1ccc(O)cc1)c1ccc2c(c1)OCCO2	60*	-17	-17	-4	/	/	22
C/C(=N\NC(=O)c1ccccc1OCCOc1ccccc1)c1ccccc1F	53*	10	3	11	/	/	37
O=C(CN1C(=O)c2ccccc2S1(=O)=O)c1ccc(Cl)cc1Cl	51*	32	8	10	5	5	24
CC1CCCCN1C(=O)c1cc(-c2ccc3c(c2)OCO3)on1 (configuration not stated)	92*	-9	-4	29	29	-6	28
CC(=O)COC(=O)c1cc(-c2ccc(C)cc2)nc2ccccc12	25	37	35	21	12	1	/
Cc1nc(-c2ccc(NC(=O)c3ccc(Br)o3)cc2)cs1	62*	5	9	38	28	21	56*
CCn1c(C)c(C(C)=O)c(SC)nc1=S	0	13	4	1	9	-17	/
CC(C)N(Cc1ccccc1)C(=O)CN1C(=O)NC2(CCOc3ccccc32)C1=O (configuration not stated)	4	-9	-2	11	/	/	/
Cn1nnc(NC(=S)NC(=O)c2cccs2)n1	16	-5	12	14	27	0	/
CC1(C)c2cc(Cl)ccc2-n2c1cc(O)c(-c1ccccc1)c2=O	62*	23	28	14	/	3	58*
S=C1CCC(c2ccc(Cl)cc2)=NN1c1ccccc1	50*	34	37	11	/	-5	34
C/C=C/c1ccc(OCCOc2cc(C=O)ccc2OC)c(OC)c1	57*	5	30	23	42	5	67*
Cc1occc1-c1nnc(SCC(=O)Nc2ccccc2)n1C	13	14	17	3	0	0	/
CCN(C[C@H]1N[C@@](C)(C(=O)OC)[C@H]2C(=O)N(C)C(=O)[C@@H]12)S(=O)(=O)c1ccc(OC)cc1	-3	-7	5	11	/	/	/
CN(C)CCN(C(=O)c1ccc2ccccc2c1)c1nc2cc3c(cc2s1)OCCO3	13	16	12	-5	25	7	/
CC(=O)c1cc2c(cc1NC(=O)Cc1ccsc1)OCO2	29	14	9	31	/	/	/
COc1c(Cl)cccc1-c1cn2ccccc2n1	55*	6	20	41	/	20	34
Cc1cccc(C)c1NC(=O)CN1C(=O)S/C(=C\c2cccn2-c2cccc(C(=O)O)c2)C1=O	-3	6	-2	5	-4	13	/
Cc1ccc2nc(NC(=O)c3ccco3)sc2c1	64*	37	26	21	18	-4	38
SMILES	tim23-1 inh	tim10-1 inh	TIM10 inh	NALP3 yeast inh	NALP1 yeast inh	SKKanGAS inh	tim23-1 confirm
COc1cccc(C(=O)NC2CCCc3c2cnn3-c2ccc(C)c(C)c2)c1OC (configuration not stated)	28	31	2	17	5	-2	/
COc1ccc(OC)c(NC(=O)c2csc(Cl)c2OC)c1	59*	23	26	22	4	-4	44*
CCN(CC)S(=O)(=O)c1ccc(N/N=C/c2cc(OC)c(OC)cc2OC)nc1	-40	-16	-29	-6	24	0	/
Fc1ccc(NC(=S)N2CCCC2)cc1Cl	9	10	-3	-3	29	-5	/
Cc1cc(S(=O)(=O)NCCCN2CCOCC2)ccc1Br	7	-31	-34	25	/	/	/
Cc1ccc(S(=O)(=O)N(C)CC(=O)N2CC(C)OC(C)C2)cc1 (configuration not stated)	1	4	1	25	16	?	/
Oc1c(Br)cc(Br)c(/C=N/n2c(-c3ccccc3)n[nH]c2=S)c1Br	56*	29	21	20	-10	30	51*
Cc1ccc(NC(=S)N(CCN2CCOCC2)Cc2ccccc2F)cc1	21	25	5	11	-21	-5	/
CCc1cc2cccc(C)c2nc1SCC(=O)N1CCN(C(=O)c2ccco2)CC1	57*	30	5	18	14	16	38*
O=S(=O)(Nc1ccc(O)c2ccccc12)c1cccs1	57*	12	29	28	16	28	44*
Cc1ccc(-c2nc3c(Cl)cc(Cl)cc3c(=O)n2O)cc1	54*	9	1	14	18	90*	53*
CSCC[C@H](NC(=O)N1CCn2c1nc1ccccc12)C(=O)NC1CC1	-5	-5	7	6	-1	-4	/
COc1cc2cncc(Cc3ccc(Cl)cc3)c2cc1OC	57*	15	-3	16	/	/	49*
COc1ccc2c(c1)C(=O)N(c1ccc(C)cc1C)C(=O)C2(C)C	55*	33	36	34	20	3	57*
CC(C)(C)C(=O)Nc1nnc(SCc2cccc(F)c2)s1	30	3	8	45	-4	26	/
COc1ccc(N2CC(C(=O)NCc3ccco3)CC2=O)cc1 (configuration not stated)	4	10	-12	-6	-4	2	/
CCCC(=O)NC(c1ccccc1Cl)c1ccc2cccnc2c1O (configuration not stated)	50*	4	-22	13	4	18	53*
O=[N+]([O-])c1ccc(CNc2ccc(F)cc2)s1	51*	33	36	11	13	5	46*
Cc1cc(C)nc(SCC(=O)c2cc3ccccc3oc2=O)n1	50*	16	22	1	-6	4	43*
Cc1sc2ncnc(N3CCC(C(=O)Nc4ccc(Br)cc4Br)CC3)c2c1C	18	14	4	22	/	3	/
O=Cc1sc(Nc2ccccc2)nc1Cl	51*	-23	24	10	-18	14	49*
Nc1ncnc2c1ncn2[C@@H]1O[C@H](COS(=O)(=O)O)[C@@H](O)[C@H]1O	0	0	3	8	/	/	/
Cc1cccc(-n2c(SCC(N)=O)nc3c(c2=O)C2(CCCC2)Cc2ccccc2-3)c1	54*	25	38	8	37	26	47*
FC(F)(F)c1cc(Nc2ccccc2)nc(-c2ccccn2)n1	51*	22	35	37	26	77*	34
COc1ccccc1N1CCN(C(=O)C(C)NC(=O)c2ccco2)CC1 (configuration not stated)	-1	-11	6	6	/	/	/
Cc1ccc(C(=O)SC2=NCCS2)cc1	73*	3	26	11	-2	0	49*
C/C(CCc1oc2ccccc2c1-c1ccc(C)o1)=N/O	3	21	4	35	25	4	/

Screens from PubChem.
